This is an account of results in PubChem BioAssay.

One experiment addresses Albumin (Bos taurus) (UniProt P02769). Description: compounds binding labelled BSA control protein – biochemical, small-molecule microarray, Alexa647 label, 635/667 nm fluorescence, artefact control for SMM control protein annotation, profiling panel (AID 1118).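 Further: score merges 667 nm emission intensity and signal-to-noise per printed compound spot.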 Conditions: BSA-A647 binding, fluorescence 635 nm, higher = more signal.
Experiment [1] in a line: probe aXIP binding to arrayed compounds – biochemical, NeuroSMM set, 635/667 nm fluorescence, primary screen (AID 1119).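 Further: probe is the protein aXip251-270 applied at 1 µg/mL to compound-printed slides; binding of probe to printed compounds measured as 667 nm fluorescence plus signal to noise.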 Conditions: small-molecule microarray, higher = more signal, called active from +8 up or from −8 down.
A short description of experiment [2]: probe aNOTCH3 binding on compound microarray – biochemical, small-molecule microarray, 635/667 nm fluorescence, primary screen (AID 1120).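 Further: probe is a biotin-tagged antibody raised against NOTCH3 rather than NOTCH3 protein; score merges spot fluorescence near 667 nm with spot signal to noise.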 Conditions: higher = more signal.
Experiment [3] can be described thus: probe aNOTCH2 binding on compound microarray – biochemical, small-molecule microarray, 635/667 nm fluorescence, primary screen (AID 1121).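 Further: score merges feature fluorescence read at 667 nm with its signal to noise.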 The following applies: higher = more signal.
Experiment [4] deals with Carbonic anhydrase 2 (Homo sapiens) (UniProt P00918). As to the kind of experiment: compounds binding carbonic anhydrase 2 – biochemical, small-molecule microarray, Alexa647-labelled CAII, profiling panel (AID 1122). Conditions: CAII-A647 binding fluorescence, higher = more signal.
Experiment [5] in a line: COS7 lysate on small-molecule microarray, probe aHis, 635 nm (AID 1123).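 Further: z-score combines 667nm fluorescence intensity with signal-to-noise per printed compound spot.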 Conditions: COS7 cell lysate, fluorescence, higher = more signal.
Experiment [6] in a line: probe aLAP1 signal on lysate-treated microarray – cell lysate, small-molecule microarray, COS7 lysate, primary screen (AID 1124).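 Further: lysate comes from COS7 cells expressing LAP1 and is applied at 0.3 µg/mL; score merges spot fluorescence near 667 nm with signal-to-noise over triplicate slides.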 The following applies: probe aLAP1, fluorescence, higher = more signal.
The next experiment concerns Sam68 (KHDRBS1). As to the kind of experiment: compounds binding KHDRBS1 protein – biochemical, small-molecule microarray, 635 nm fluorescence, primary screen (AID 1125).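 Further: score merges 667 nm channel intensity with signal to noise over triplicate slides.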 Conditions: higher = more signal.
Experiment [7] relates to Chordin-like protein 2 (CHRDL2). As to the kind of experiment: compounds binding chordin-like 2 – biochemical, small-molecule microarray, 635 nm fluorescence, primary screen (AID 1126).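 Further: printed compound slides probed with Chrdl2 protein at 4 µg/mL for 1 h at 4 C; score merges 667 nm emission intensity with signal to noise over three replicate slides.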 Conditions: fluorescence 635 nm, higher = more signal.
For experiment [8], the target named is Concanavalin-A (Canavalia ensiformis) (UniProt P02866). Description: compounds binding concanavalin A lectin – biochemical, small-molecule microarray, Alexa647 label, 635 nm, artefact control for SMM control protein annotation, primary screen (AID 1127).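 Further: z combines 667 nm emission intensity with signal-to-noise across three replicate slides.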 Conditions: ConA-A647 binding fluorescence, higher = more signal.
Sequence of Concanavalin-A (Canavalia ensiformis) (P02866 whole entry, looked up): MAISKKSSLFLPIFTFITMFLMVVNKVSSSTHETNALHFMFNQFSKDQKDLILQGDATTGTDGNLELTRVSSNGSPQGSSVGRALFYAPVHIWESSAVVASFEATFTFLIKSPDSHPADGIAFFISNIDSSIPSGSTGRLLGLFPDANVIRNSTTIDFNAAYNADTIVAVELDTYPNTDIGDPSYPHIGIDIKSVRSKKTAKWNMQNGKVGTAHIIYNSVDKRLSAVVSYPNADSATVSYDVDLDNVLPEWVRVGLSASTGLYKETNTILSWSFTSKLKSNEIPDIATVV

Molecules are shown by their SMILES. Calls of active or inactive are those of the source.

Sequence of Albumin (Bos taurus) (P02769 whole entry, looked up): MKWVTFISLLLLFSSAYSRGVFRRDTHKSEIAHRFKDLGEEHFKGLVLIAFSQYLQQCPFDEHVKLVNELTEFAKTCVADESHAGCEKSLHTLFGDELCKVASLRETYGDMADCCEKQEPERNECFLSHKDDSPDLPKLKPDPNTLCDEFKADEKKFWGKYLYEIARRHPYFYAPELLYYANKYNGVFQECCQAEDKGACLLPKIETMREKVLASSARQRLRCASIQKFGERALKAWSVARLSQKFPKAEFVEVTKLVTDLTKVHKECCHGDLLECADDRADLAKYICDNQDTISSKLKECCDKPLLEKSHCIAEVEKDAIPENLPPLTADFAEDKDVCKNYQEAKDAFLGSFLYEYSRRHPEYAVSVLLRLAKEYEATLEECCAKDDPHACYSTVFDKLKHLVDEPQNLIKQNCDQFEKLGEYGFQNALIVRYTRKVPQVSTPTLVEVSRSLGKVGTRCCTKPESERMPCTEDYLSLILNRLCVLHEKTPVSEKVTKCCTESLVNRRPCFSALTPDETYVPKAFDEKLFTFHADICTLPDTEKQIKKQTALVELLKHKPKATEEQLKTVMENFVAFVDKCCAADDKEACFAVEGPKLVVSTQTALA

Regarding `COC(=O)[C@@]1(Cc2ccc(OC)cc2)[C@H]2c3cc(C(=O)N4CCCC4)n(Cc4ccc(OC(F)(F)F)cc4)c3C[C@H]2CN1C(=O)c1ccccc1`, the composite z-score is 0.943 in the experiment with Albumin (Bos taurus); 0.142 in [2]; 0.194 in experiment [3]; -0.0687 in experiment [4]; -0.0543 in experiment [5]; -0.347 in [6]. Besides, the composite z-score in the experiment on Sam68 (KHDRBS1) is -0.582; in experiment [7] it was -0.818; in experiment [8], 1.01. Besides, the composite Z-score in experiment [1] was 0.308 (inactive).

Take `COc1cc2c(cc1O)C(c1cccs1)N(Cc1sc3ccccc3c1Cl)CC2` (stereo not given): the composite z-score in the experiment with Albumin (Bos taurus) was determined as 0.931; in experiment [2], 0.173; in experiment [3], 0.0294; in experiment [4], 0.587; in [5] it was 2.04; in [6], 1.17. Besides, the composite z-score is 1.3 in the experiment with Sam68 (KHDRBS1), 0.613 in [7] and 1.07 in [8]. Moreover, the composite Z-score in experiment [1] is -0.818 (inactive).

As to `C=CCNC(=O)[C@H]1[C@@H]2C(=O)O[C@@H](c3ccccc3)[C@@H](c3ccccc3)N2[C@@H](c2ccc(O)cc2)[C@]12C(=O)N(C(=O)OCCOC)c1ccc(C#CCC(C(=O)OC)C(=O)OC)cc12`, the composite z-score with Albumin (Bos taurus) is 0.675; in [2] it was 0.0904; in experiment [3], -0.154; in [4], 0.378; in [5], 2.05; in experiment [6], 0.775. Besides, the composite z-score turned out to be 1.3 in the experiment on Sam68 (KHDRBS1), 0.822 in experiment [7] and 0.96 in experiment [8]. In addition, the composite Z-score in [1] was 1.04 (inactive).

As to `C=CC1c2cc(O)c(OC)cc2CCN1Cc1ccc([N+](=O)[O-])o1` (stereo not given), the composite z-score in the experiment with Albumin (Bos taurus) was 0.576; in [2], 0.136; in experiment [3], -0.0708; in [4], 0.847; in experiment [5], 2.05; in [6], 1.1. Also, the composite z-score with Sam68 (KHDRBS1) is 0.358; in experiment [7], -0.807; in experiment [8], 0.103. The composite Z-score in [1] is 0.402 (inactive).

Consider `C=C(C)[C@@H]1CC=C(C(O)C2C=CC3C(=O)N(c4ccccc4)C(=O)C3N2Nc2ccc(C#N)cc2)CC1` (stereo not given in full), for which the composite z-score with Albumin (Bos taurus) stood at 0.971; in experiment [2], 0.217; in experiment [3], 0.0963; in experiment [4], 0.643; in experiment [5], 2.46; in [6], 0.429. The composite z-score is 1.31 with Sam68 (KHDRBS1), 0.355 in experiment [7] and 1.16 in experiment [8]. For the same compound, the composite Z-score in experiment [1] is 0.0421 (inactive).

For `CC1(C)C(=O)C(c2ccccc2)=C2CN3C(=O)N(CCc4ccccc4)C(=O)C3(Cc3ccc(F)cc3)C=C21` (stereo not given), the composite z-score with Albumin (Bos taurus) is 0.471; in [2], 0.781; in [3], 0.246; in experiment [4], 0.0225; in experiment [5], 1.39; in experiment [6], 0.155. For the same compound, the composite z-score in the experiment on Sam68 (KHDRBS1) was 0.222; in experiment [7], -1.21; in experiment [8] it was 0.477. Besides, the composite Z-score in experiment [1] is 0.0294 (inactive).

For `Cc1c(NC(=O)/C(C#N)=C/c2ccccc2Cl)c(=O)n(-c2ccccc2)n1C`, the composite z-score with Albumin (Bos taurus) was 0.942; in [2] it was -0.0048; in experiment [3], -0.011; in experiment [4], 0.704; in [5], 1.08; in experiment [6], 0.237. The composite z-score with Sam68 (KHDRBS1) was 0.247; in experiment [7], 0.107; in experiment [8] it was 0.996. For the same compound, the composite Z-score in [1] was -0.683 (inactive).

Take `CCCNC(=O)[C@@]1(Sc2ccc(C)cc2)CC(=O)N(C(C)C)[C@@H]1c1ccc(CO)cc1I`: the composite z-score with Albumin (Bos taurus) is -0.249; in experiment [2], -0.219; in [3], -0.163; in [4], 0.771; in [5] it was 1.22; in [6] it was 0.846. In addition, the composite z-score in the experiment on Sam68 (KHDRBS1) was 0.58; in [7], -2.46; in [8], -0.818. For the same compound, the composite Z-score in experiment [1] was 0.292 (inactive).

Regarding `O=C1N(CCS(=O)(=O)c2ccccc2)Cc2ccccc2[C@@H]2OC(c3ccc(OCCCO)cc3)=N[C@]12CCS(=O)(=O)c1ccccc1`, the composite z-score with Albumin (Bos taurus) came out at 0.0789; in [2] it was 0.128; in experiment [3], 0.123; in experiment [4] it was 0.628; in experiment [5] it was 2.98; in [6], 0.638. Also, the composite z-score in the experiment on Sam68 (KHDRBS1) was found to be 1.31; in experiment [7] it was 1.15; in experiment [8], 1.11. In experiment [1], the composite Z-score is 0.02 (inactive).

As to `CCOC(=O)C1=C[C@@H](c2ccccc2)N(S(=O)(=O)c2ccc(C)cc2)[C@H]1c1ccccc1`, the composite z-score was 0.612 in the experiment with Albumin (Bos taurus); 0.0636 in experiment [2]; -0.022 in [3]; 0.0593 in experiment [4]; -0.136 in experiment [5]; 0.326 in experiment [6]. The composite z-score in the experiment with Sam68 (KHDRBS1) turned out to be 0.582; in experiment [7] it was 0.512; in experiment [8], 0.759. For the same compound, the composite Z-score in experiment [1] was 0.185 (inactive).

Turning to `C=CCNC(=O)[C@@H]1[C@H]2C(=O)O[C@H](c3ccccc3)[C@H](c3ccccc3)N2[C@H](c2ccc(O)cc2)[C@@]12C(=O)Nc1ccc(C#CCC(C(=O)OC)C(=O)OC)cc12`, the composite z-score in the experiment with Albumin (Bos taurus) was 0.0825; in [2], -0.0647; in experiment [3], -0.0907; in [4], 0.336; in experiment [5], 1.52; in experiment [6], 0.123. Also, the composite z-score in the experiment on Sam68 (KHDRBS1) was 1.33; in [7] it was 0.231; in experiment [8] it was 0.933. Also, the composite Z-score in [1] was -0.136 (inactive).

As to `CC(=O)N1CC(C(O)C2C=CC3C(=O)NC(=O)C3N2Nc2ccc(Cl)cc2Cl)c2ccccc21` (stereo not given), the composite z-score with Albumin (Bos taurus) is 0.892; in [2], -0.0077; in experiment [3], 0.108; in experiment [4] it was 0.693; in [5], 2.36; in [6] it was -0.0203. In addition, the composite z-score with Sam68 (KHDRBS1) was determined as 0.99; in experiment [7] it was 0.237; in [8] it was 0.732. Also, in experiment [1], the composite Z-score is 0.0413 (inactive).

On to `CCOC(=O)C1=CCC(c2ccco2)N(S(=O)(=O)c2ccc(C)cc2)C1` (stereo not given), for which the composite z-score was found to be 0.769 with Albumin (Bos taurus); 0.196 in experiment [2]; 0.0006 in experiment [3]; 0.581 in experiment [4]; 1.48 in [5]; 0.509 in experiment [6]. In addition, the composite z-score in the experiment with Sam68 (KHDRBS1) stood at 1.22; in experiment [7], 0.388; in [8] it was 0.956. For the same compound, in experiment [1], the composite Z-score was 0.204 (inactive).

For the compound `Cc1nc2cc(Br)ccc2c(=O)n1Cc1cccc(O)c1`, the composite z-score in the experiment with Albumin (Bos taurus) is 0.417; in experiment [2], -0.119; in experiment [3], -0.12; in experiment [4], 0.218; in experiment [5] it was 1.28; in experiment [6], 1.09. Further, the composite z-score with Sam68 (KHDRBS1) was determined as 0.968; in experiment [7] it was 1.04; in experiment [8] it was 0.799. Moreover, the composite Z-score in experiment [1] was 0.0614 (inactive).

As for `C=C(COC)/C(=C/C[C@@H](OC(=O)c1ccncc1)c1ccccc1OCCO)c1cc(C(=O)OC)ccc1OC`, the composite z-score with Albumin (Bos taurus) was 0.247; in experiment [2] it was -0.171; in experiment [3], -0.132; in experiment [4] it was 0.803; in experiment [5], 0.107; in experiment [6], 0.748. Moreover, the composite z-score in the experiment on Sam68 (KHDRBS1) was -0.227; in experiment [7] it was -1.12; in experiment [8] it was -0.71. Besides, the composite Z-score in experiment [1] is -0.476 (inactive).
